Compound activity: PubChem, National Center for Advancing Translational Sciences (NCATS)
12-LOX inh: inhibitors of human 12S-lipoxygenase ALOX12. purified 12hLO, xylenol orange hydroperoxide absorbance. hit rate 1.1% among 580,000. Potency, µM (doses to about 108 µM), for the others: at the highest dose activity change, negative = inhibition, most hits filed as inhibitors
Target sequence (P18054 whole entry, looked up): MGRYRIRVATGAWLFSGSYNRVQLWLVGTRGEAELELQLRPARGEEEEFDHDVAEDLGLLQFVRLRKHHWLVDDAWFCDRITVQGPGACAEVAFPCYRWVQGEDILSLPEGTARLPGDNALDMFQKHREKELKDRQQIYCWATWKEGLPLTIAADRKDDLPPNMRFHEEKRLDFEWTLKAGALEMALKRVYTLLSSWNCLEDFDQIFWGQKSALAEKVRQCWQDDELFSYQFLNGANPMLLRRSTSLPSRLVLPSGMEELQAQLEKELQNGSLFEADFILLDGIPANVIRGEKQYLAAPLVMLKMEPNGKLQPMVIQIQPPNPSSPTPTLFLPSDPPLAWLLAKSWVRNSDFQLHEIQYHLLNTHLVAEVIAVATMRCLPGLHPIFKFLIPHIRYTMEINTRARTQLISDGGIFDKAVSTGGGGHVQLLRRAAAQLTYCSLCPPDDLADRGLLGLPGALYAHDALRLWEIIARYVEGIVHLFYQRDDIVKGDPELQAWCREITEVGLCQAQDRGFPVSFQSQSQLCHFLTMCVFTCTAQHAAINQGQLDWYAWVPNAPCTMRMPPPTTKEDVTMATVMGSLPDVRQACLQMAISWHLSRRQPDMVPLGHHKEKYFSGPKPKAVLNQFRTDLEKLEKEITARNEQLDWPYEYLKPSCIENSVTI
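Hydroperoxide product was detected by ferrous iron/xylenol orange as the 573 to 405 nm absorbance ratio. Arachidonic acid at 40 uM (final) was turned over for 30 min at room temperature by 150 nM human 12hLO, pH 7.0 Hepes buffer, after 15 min compound preincubation.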
TDP1 cell noCPT: qHTS for Inhibitors of human tyrosyl-DNA phosphodiesterase 1 (TDP1): qHTS in cells in absence of CPT; DT40 Tdp1-/- hTDP1 cells, no CPT, ATP luminescence, 48 h; Potency, µM (series often up to 46.2 µM), for inactives: at the highest dose activity change, negative = growth inhibition, usual class: inhibitors; hit rate 15% among 420,000; AID 686978, 2013; also: nearly all actives have a fitted effect of over 55% in size
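Camptothecin absent (DMSO only). Human TDP1-complemented DT40 knockout cells, 400 cells/well, 37 °C for minimum 48 hr; ATP measured via CellTiter-Glo, 30 min dark incubation, luminescence.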
TDP1 cell CPT: DT40-hTDP1 cell growth loss with CPT; chicken DT40 Tdp1-/-;hTDP1 cells + 20 nM CPT, ATP luminescence, 48 h; AID 686979; Potency, µM (titrated, usually from 46.2 µM), inactives show at the top dose activity change, negative = growth inhibition, usual class: inhibitors; hit rate 12% among 420,000; also: nearly all actives have a fitted effect of over 55% in size
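Cell growth measured by CellTiter-Glo luminescence after a minimum 48 h, 37 C compound exposure with 20 nM CPT in Tdp1-knockout DT40 cells stably expressing hTDP1, seeded 400/well; qHTS titration format.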
Gal4-VP16 FLuc: Gal4-VP16 reporter inhibition counter-screen; Drosophila S2 Gal4-VP16 UAS-luciferase, luminescence, 20 h; Potency, µM (series often up to 53.6 µM), for inactives: at the top dose activity, negative = inhibition, most hits filed as inhibitors; hit rate 3.5% among 310,000;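 also: Gal4-VP16 expression switched on by copper sulfate through the metallothionein promoter; nearly all actives have a fitted effect of over 50% in size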
RORgamma inh: ROR gamma (mouse) transcription inhibition. Potency, µM (titrated, usually from 53.6 µM), without a hit: at the highest dose activity change, negative = inhibition, hits mostly inhibitors. Drosophila S2 Gal4-RORgamma UAS-luciferase reporter, 20 h. hit rate 5.4% among 310,000. P51450; also: nearly all actives have a fitted effect of over 60% in size
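Stably transfected Drosophila Schneider cells are the test system, with ROR gamma fused to Gal4 and luciferase under UAS control; luminescence is read after 20 hr of 700 uM copper sulfate induction at ambient temperature.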
ELG1 DNA repair: ELG1-dependent DNA repair inhibition. HEK293T ELG1-luciferase reporter, luminescence, 16 h; DNA damage induced by 5-fluorouridine. Potency, µM (series often up to 46.1 µM), for inactives: top-dose activity change, negative = inhibition, most hits filed as inhibitors. hit rate 2.3% among 330,000. AID 504467; also: nearly all actives have a fitted effect of over 55% in size
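5-Fluorouridine DNA damage + compound/DMSO, 2,000 cells/well, 16 h, 37 °C/5% CO2. ONE-Glo, 30 min RT, luminescence. Readout = decrease in reporter signal.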
Active calls of the source: *; ? = inconclusive; · = no result given; ! = a repeat was not active; [ ] = dose if it differs, or a comment. This is a sample that favours compounds with a hit; in the whole collection about 15% have one here. Calls follow the shape of the dose curve; as a rule, active = well fitted curve in the direction sought with a large enough effect; inconclusive = small, poorly fitted or top-dose-only effect, or another doubt; inactive = no such curve, though single readings can be large; an effect the other way counts as inactive or inconclusive. % is scaled to controls: 0 for no effect and ±100 for the full control effect; potency is read from the fitted curve at half-maximal effect.

SMILES	12-LOX inh	TDP1 cell noCPT	TDP1 cell CPT	Gal4-VP16 FLuc	RORgamma inh	ELG1 DNA repair
Cc1ccc(S(=O)(=O)NC(CCc2ccccc2)CC(=O)C(C)(C)C)cc1 (stereo not given)	·	16µM*	23µM*	-26%	35%	-4%
CCc1ccc2nc(-c3ccc(C)cc3C)cc(C(=O)O)c2c1	-43%	·	·	·	·	·
CCN1CNC(=S)N(CCc2ccccc2)C1	-25%	8%	1%	13µM*	8.9µM*	?
O=C(CSc1nnc(-c2ccc(Cl)cc2)c(-c2ccc(Cl)cc2)n1)NC1CCCC1	5%	?	?	·	·	·
COc1cccc(-c2cc(C(=O)NN3CCOCC3)c3ccccc3n2)c1	18%	4.6µM*	?	1%	16%	-17%
O=C(Cn1cnc2ccc(Cl)cc2c1=O)N(Cc1cccs1)c1ccc2c(c1)OCCO2	-19%	·	·	·	·	·
COc1cc(/C=C(\C#N)c2ccccn2)ccc1OCC(=O)Nc1cccc(C(F)(F)F)c1	9%	-2%	1%	?	16%	?
COc1ccc(Cl)cc1NC(=O)c1[nH]nc(OC)c1[N+](=O)[O-]	-2%	0%	4%	-1%[10 µM]	3.5µM*	-11%
COc1ccc(CNC(=O)C2CCCN(S(=O)(=O)c3ccc(F)cc3)C2)cc1 (stereo not given)	343%	?	?	0%	0%	-27%
CCNC(=O)c1ccc(CSc2nc3cccnc3n2Cc2ccc(OC)cc2)cc1	-13%	?	?	·	·	·
O=C1CCCN1c1ccc(CNS(=O)(=O)c2ccc(F)cc2)cc1	-6%	-25%	-19%	2%	?	19%
CCCc1nc(Nc2nc3ccccc3o2)nc(C)c1C(=O)OCC	0%	?	-11%	?	6.3µM*	?
CCNC(=O)N1CCC(CCOc2ccccc2)C1 (stereo not given)	42%	·	·	·	·	·
NC(=S)N/N=C/c1cc([N+](=O)[O-])ccc1Cl	-2%	-16%	-6%	-17%	25µM*	-10%
CCOC(=O)Cc1csc(NC(=O)c2csc3c2CCCC3)n1	-7%	-27%	-1%	-18%	13µM*	-10%
COc1ccccc1NS(=O)(=O)c1ccc(-c2cnc(C3CC3)o2)cc1	1%	0.92µM*	0.73µM*	-1%	-6%	?
CC(C)c1ccc(NS(=O)(=O)c2ccc3c(c2)oc(=O)n3C)cc1	30%	?	18µM*	2%	16%	-19%
CCOC(=O)c1ccc(NC(=O)c2sc3nc(N4CCOCC4)c4c(c3c2N)CCCC4)cc1	-8%	16µM*	?	-10%	-11%	-3%
Cc1cc(C)n(-c2nc(NCCO)c3c4c(sc3n2)CCCC4)n1	0%	?	?	4.5µM*	3.2µM*	?
Cc1ccc(O)c(C(=O)c2cnc3c(c2)c(-c2ccc(F)cc2)c(C#N)c(=O)n3C)c1	-1%	21µM*	18µM*	-20%	32%	?
COc1ccc(C(C)=O)cc1Cn1c(C)c(C(=O)NCc2cccc(C)c2)sc1=O	14%	?	?	·	·	·
CC[C@H]1CN(C(=O)NC(C)C)CC[C@H]1CC(=O)NCc1cccc2ccccc12	13%[176 µM]	·	·	·	·	·
Cc1ccc2oc(C(=O)N(Cc3ccccc3)C3CCS(=O)(=O)C3)c(C)c2c1 (stereo not given)	-28%	-28%	?	·	·	-17%
COCCN1C[C@H]2CN(Cc3ncc[nH]3)CCN2C1=O	94%[176 µM]	·	·	·	·	·
COc1cc(OC)cc(C(=O)NC(C(=O)N2CCc3ccccc3C2)C(C)C)c1 (stereo not given)	-2%	?	21µM*	-9%	40%	?
SMILES	12-LOX inh	TDP1 cell noCPT	TDP1 cell CPT	Gal4-VP16 FLuc	RORgamma inh	ELG1 DNA repair
COc1ccc(C(=O)N2CC[C@H](CO)[C@H](NC(=O)C3CC3)C2)cn1	31%	·	·	·	·	·
Cc1oc(-c2cccs2)nc1CC(=O)Nc1cc(F)ccc1F	-12%	·	·	·	·	·
O=C(NCc1ccccc1CN1CCOCC1)c1nn(-c2ccc(F)cc2)c2c1CCC2	-24%	·	·	·	·	·
O=C(NCCc1c[nH]c2ccccc12)c1ccc([N+](=O)[O-])o1	1%	23µM*	15µM*	·	·	·
O=C(Nc1ccc2c(c1)nc1n2CCN(Cc2ccccc2)C1)c1cccs1	0%	18µM*	?	3%	6%	?
COC(=O)c1ccc(Cn2c(SCc3ccc(F)cc3)nc3ccncc32)cc1	0%	?	?	·	·	·
O=C(c1ccccc1)N1CCC(N2Cc3ccccc3C2=O)CC1	3%[6.33 µM]	·	·	·	·	·
COc1ccccc1CNC(=O)CCCCn1c(=O)c2ccccc2n(Cc2ccccc2C)c1=O	-27%	2.9µM*	5.8µM*	·	·	·
COC(=O)Cc1ccc(NC(=S)Nc2cccc(C)n2)cc1	?	18µM*	?	?	4.5µM*	?
Oc1ccc2ccccc2c1C=Nc1ccccc1Br	0%	-25%	3%	-29%	13µM*	-6%
C#CCNC(=O)c1sc(C(C)C)nc1C	30%	·	·	·	·	·
COc1cccc(Nc2nnc(SCC(=O)Nc3sccc3C(N)=O)s2)c1	-9%	8.2µM*	13µM*	-17%[10 µM]	?	15µM*
Cc1cc(-c2nnc(SCCC(=O)Nc3ccccc3)o2)no1	-2%	?	8%	?	14µM*	?
COc1ccc(NC(=S)NC23CC4CC(CC(C4)C2)C3)cc1OC	18%	?	?	3.5µM*	1.3µM*	14%
COc1ccc(N2Cc3cccc(C(=O)Nc4ccc(Cl)cc4)c3C2=O)cc1	?	21µM*	8.2µM*	·	·	·
CC[C@]12c3[nH]c4cc(-c5ccco5)ccc4c3CCN1C(=O)[C@@H](CC(=O)NCCCN(C)C)C[C@@H]2C(=O)N1CCN(C(=O)c2ccco2)CC1	?	-25%	-4%	·	·	5%
Cc1cc(NC(=O)CCc2ncc(-c3ccc(Cl)cc3)o2)no1	-24%	·	·	·	·	·
COc1ccccc1C(=O)N1CCn2c(nnc2C2CCCNC2)C1 (stereo not given)	59%	·	·	·	·	·
CC(=O)Nc1nc2ccccc2n1CCOc1ccccc1	-2%	?	?	-7%	-20%	?
COc1cc(NC(=S)NC(=O)c2ccccc2F)ccc1NC(=O)c1cccs1	-14%	8%	1%	-18%	?	11%
COc1ccc(C(=O)/C=C/c2cn(CC(O)CN3CCc4ccccc43)c3ccccc23)cc1OC (stereo not given)	-3%	4.1µM*	3.3µM*	·	·	·
CN(C(=O)COC(=O)Cc1n[nH]c(=O)c2ccccc12)C1(C#N)CCCCC1	1%	·	·	·	·	·
